Results filed as inconclusive are left out. Active and inactive are the calls of the source.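 The calls were made as follows, unless noted: active = viability at or below 30% in both replicate assays; inconclusive = viability at or below 30% in just one of the two assays; inactive = the rest.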
Experiments:
[1] = reducers of endogenous Her2 protein level, primary screen, SKBR3 breast tumor cells, AlphaScreen, ATP viability (AID 461;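 active = Her2 level under about 52% in both replicate screens, with viability over 70% of control, limit read from the data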;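 as to Her2 level: lower value means less Her2 protein in the cells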;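 as to viability: percent of carrier control wells set as 100% viability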); conditions: 18-24 h, measured here: SKBR3 viability, ATP luminescence, at 10 µM
[2] = target: Receptor tyrosine-protein kinase erbB-2 (Homo sapiens) (UniProt P04626); test: as above; conditions: 18-24 h, at 10 µM, stronger effect = lower value
[3] = SK-BR-3 cell growth inhibitors, pilot screen, 24 h, human (AID 572;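 active = viability at or below 10% of carrier control in both of two separate runs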;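 also: compound exposure lasted between 18 and 24 h rather than exactly 24 h; 100% = carrier-treated control wells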); conditions: SK-BR-3 viability, CellTiter-Glo luminescence, at 10 µM, stronger effect = lower value
[4] = HUVEC growth inhibition – cell-based, human, primary screen (AID 575); conditions: HUVEC proliferation, CellTiter-Glo luminescence, 72 h; at 10 µM; stronger effect = lower value;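 also: 100% = median of untreated cell wells with 0.1% DMSO on each plate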
[5] = growth inhibitors of H69AR lung tumor, primary screen, human, duplicate replicates (AID 580;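 active = viability at or under a set limit in both replicates, limit being median viability minus 3 SD, cut at about 48% in these data, passing the limit was not always enough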;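 also: 100% = mean luminescence of untreated wells and 0% = no signal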); conditions: H69AR lung tumor cells viability, ATP luminescence, 72 h; at 10 µM; stronger effect = lower value
[6] = reversal of MRP1-mediated doxorubicin resistance, pilot screen, H69AR cells, doxorubicin co-treatment (AID 601;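 active = viability loss from added drug above about 55%, and viability with drug at most 40%, in both replicates, limit read from the data, passing the limit was not always enough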); conditions: CellTiter-Glo, 72 h, at 10 µM; for differential viability (reversal): stronger effect = higher value
[7] = 384-well plate pilot, post-Golgi transport modulator project, inhibition of yeast transport mutant growth (AID 636; in the data active = inhibition above about 31%); conditions: absorbance 615 nm, about 18 h, stronger effect = higher value
[8] = growth suppression of yeast trafficking mutant, preliminary HTS, modulators of trafficking downstream of Golgi apparatus project, 1536-format plate, OD 615 nm (AID 637; in the data active = inhibition above about 30%); conditions: yeast transport mutant growth, absorbance 615 nm, 18 h; stronger effect = higher value
[9] = OD615 S. cerevisiae growth inhibition, permissive medium, pilot counter-assay, permissive growth control for S. cerevisiae lifespan shortening project (AID 705;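 active = growth inhibition above 25% in both replicates, a cutoff set 3 SD above the mean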); conditions: OD615, 24 h, at 10 µM, stronger effect = higher value
[10] = Restrictive medium S. cerevisiae growth inhibition, OD615, pilot screen of yeast lifespan reduction project, restrictive growth control (AID 706;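 active = growth inhibition above a set limit, 3 SD over mean compound inhibition, in both replicates, cut at about 43% in these data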;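 also: modified DeaD lifespan yeast strain shifted to restrictive glucose medium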); conditions: OD615, 48 h, at 10 µM, stronger effect = higher value
[11] = viability gain of MRP-1-high H69AR cells under doxorubicin, pilot screen, MRP-1 activator project, CellTiter-Glo, duplicate (AID 807;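 active = viability increase at or above a cutoff of the median across tested compounds plus 3 SD, cut at about 8.5% in these data, passing the limit was not always enough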;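 also: compound pretreatment 18-22 h then 72 h combined with doxorubicin; 0% = doxorubicin alone and 100% = vehicle without doxorubicin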); conditions: H69AR viability with doxorubicin, CellTiter-Glo luminescence; at 10 µM; stronger effect = higher value
[12] = growth suppression of beta-catenin knockout HCT116, pilot screen, human colon tumor cells (AID 823;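 active = cell viability at or below a set limit in both duplicate runs, the limit being the all-compound median minus 4 SD, cut at about 23% in these data, passing the limit was not always enough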;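 also: 0% = wells killed by 20 µM Hyamine and 100% = untreated DMSO cell wells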); conditions: CellTiter-Glo, 60 h, at 10 µM, stronger effect = lower value
[13] = growth suppression of PTEN-deleted HCT116, pilot screen, cell-based, HCT116 clonal line, CellTiter-Glo (AID 824;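 active = viability at or below 27.92% in each of two runs, the all-compound median minus 4 SD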;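 also: 0% = 20 µM Hyamine control and 100% = vehicle cell control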); conditions: 60 h, at 10 µM, stronger effect = lower value
[14] = inhibitors of the yeast RAM network, pilot screen, dse1pr::URA3 reporter, 5-FOA selection (AID 869;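 active = inhibition over a set limit, the all-compound mean plus 3 SD, in both replicate runs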;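 also: 0% = DMSO wells with no growth and 100% = 10 µM 1-NA-PP1 with full growth; RAM network block rescues cells from 5-FOA so hits raise OD615 growth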); conditions: S. cerevisiae dse1pr::URA3 5-FOA growth, OD615, 2 d; at 10 µM; stronger effect = higher value; strain carries analog-sensitive mutant Cbk1 kinase
[15] = RAM signaling pathway blockade in yeast – S. cerevisiae, Pdr1DBD-CYC8 efflux-inhibited sensitized strain, primary screen (AID 1298;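 active = RAM network inhibition above 8.4% in each of two replicates, 3 SD over the compound average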;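 also: 0% = DMSO untreated cells without growth and 100% = 10 µM 1-NA-PP1 full growth; higher means more yeast growth rescued from 5-FOA killing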); conditions: S. cerevisiae cbk1-as DSE1-URA3 strain, 5-FOA growth OD615, 2 d; at 50 µM; stronger effect = higher value
[16] = H69AR cells + 2 uM doxorubicin, measured here: viability with 2 uM doxorubicin, stronger effect = lower value
[17] = H69AR cells, compound alone cytotoxicity

Chain of Receptor tyrosine-protein kinase erbB-2 (Homo sapiens) (P04626 whole entry, looked up): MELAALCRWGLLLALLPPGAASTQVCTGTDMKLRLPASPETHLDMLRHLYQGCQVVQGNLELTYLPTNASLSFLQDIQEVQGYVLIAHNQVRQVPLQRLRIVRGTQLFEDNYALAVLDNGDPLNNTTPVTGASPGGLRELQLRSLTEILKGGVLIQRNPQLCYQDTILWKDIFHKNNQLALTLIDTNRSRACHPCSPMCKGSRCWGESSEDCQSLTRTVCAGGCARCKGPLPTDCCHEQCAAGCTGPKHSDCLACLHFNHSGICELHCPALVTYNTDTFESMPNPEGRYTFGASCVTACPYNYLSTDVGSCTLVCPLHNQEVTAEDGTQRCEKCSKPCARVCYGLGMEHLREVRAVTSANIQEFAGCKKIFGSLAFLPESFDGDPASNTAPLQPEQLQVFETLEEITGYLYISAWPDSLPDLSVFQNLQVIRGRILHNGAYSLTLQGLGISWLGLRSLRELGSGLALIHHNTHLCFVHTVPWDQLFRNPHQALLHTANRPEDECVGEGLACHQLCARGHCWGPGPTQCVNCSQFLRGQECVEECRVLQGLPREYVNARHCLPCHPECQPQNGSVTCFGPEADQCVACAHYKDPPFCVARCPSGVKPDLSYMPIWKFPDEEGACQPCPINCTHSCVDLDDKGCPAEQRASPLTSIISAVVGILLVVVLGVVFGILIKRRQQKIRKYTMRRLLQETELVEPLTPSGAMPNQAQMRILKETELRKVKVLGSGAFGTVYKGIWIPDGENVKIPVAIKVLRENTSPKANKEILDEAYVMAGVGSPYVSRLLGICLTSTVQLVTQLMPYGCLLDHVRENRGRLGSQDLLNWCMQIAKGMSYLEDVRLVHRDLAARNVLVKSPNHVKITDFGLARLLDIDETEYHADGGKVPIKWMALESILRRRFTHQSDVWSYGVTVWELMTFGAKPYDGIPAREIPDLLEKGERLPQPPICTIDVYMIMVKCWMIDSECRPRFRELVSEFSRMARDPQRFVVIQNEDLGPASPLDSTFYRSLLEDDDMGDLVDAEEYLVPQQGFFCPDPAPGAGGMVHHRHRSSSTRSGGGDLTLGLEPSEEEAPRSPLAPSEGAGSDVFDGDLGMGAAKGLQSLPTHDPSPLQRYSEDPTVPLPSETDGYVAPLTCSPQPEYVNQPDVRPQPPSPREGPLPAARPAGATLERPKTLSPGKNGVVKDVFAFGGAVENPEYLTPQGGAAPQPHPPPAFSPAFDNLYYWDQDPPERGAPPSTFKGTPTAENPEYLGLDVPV

Compound	viability [1] [%]	Her2 level [2]	viability [3]	viability [4]	viability [5]	differential viability (reversal) ([6]; H69AR cells + 2 uM doxorubicin)	viability [6, 16] [%]	viability [6, 17] [%]	inhibition [7]	inhibition [8]	growth inhibition [9]	growth inhibition [10]	viability increase [11]	viability [12]	viability [13]	inhibition [14]	RAM network inhibition [15]
N#Cc1cnc2sc3ccccc3n2c1=N	99	114% (inactive)	99% (inactive)	69% (inactive)	87.7% (inactive)	-2.73% (inactive)	90.5	87.7	-3.07% (inactive)	3.06% (inactive)	0.55% (inactive)	12.3% (inactive)	-1.27% (inactive)	94.4% (inactive)	95.9% (inactive)	-0.405% (inactive)	5.97% (inactive)
Cc1ccc(C)c2[nH]c(=O)c(CCNC(=O)CC(C)(C)C)cc12	88	105% (inactive)	88% (inactive)	103% (inactive)	90.9% (inactive)	21.2% (inactive)	69.7	90.9	-4.27% (inactive)	-4.5% (inactive)	-4.09% (inactive)	-11.6% (inactive)	1.59% (inactive)	104% (inactive)	92.6% (inactive)	1.04% (inactive)	4.85% (inactive)
Cc1noc(/C=C/N(C)C)c1S(=O)(=O)N1CCc2ccccc21	99	106% (inactive)	99% (inactive)	67.4% (inactive)	75.7% (inactive)	-20.2% (inactive)	95.9	75.7	0.13% (inactive)	-3.83% (inactive)	-22.4% (inactive)	-28.7% (inactive)	-6.84% (inactive)	84.4% (inactive)	68.7% (inactive)	1.65% (inactive)	10% (inactive)
CCc1c(C)c2c(C)nn(-c3ccccc3)c2[nH]c1=O	83	81.5% (inactive)	83% (inactive)	68.9% (inactive)	90.1% (inactive)	5.91% (inactive)	84.2	90.1	-0.65% (inactive)	-1.31% (inactive)	-3.86% (inactive)	4.15% (inactive)	-2.75% (inactive)	85.1% (inactive)	79% (inactive)	1.53% (inactive)	0.31% (inactive)
COCCOC(=O)C1=C(C)OC(N)=C(C#N)C1c1ccc2c(c1)OCO2 (stereo not drawn)	98	91.5% (inactive)	98% (inactive)	93.7% (inactive)	84.8% (inactive)	4.96% (inactive)	79.8	84.8	-3.12% (inactive)	-7.5% (inactive)	2.33% (inactive)	-2.95% (inactive)	-1.47% (inactive)	106% (inactive)	105% (inactive)	0.465% (inactive)	3.07% (inactive)
CC(=O)NC(C)C(=O)OCC(=O)Nc1ccc(Br)cc1 (stereo not drawn)	95	80.5% (inactive)	95% (inactive)	93.9% (inactive)	94.5% (inactive)	4.86% (inactive)	89.7	94.5	0.13% (inactive)	-4.17% (inactive)	-14.2% (inactive)	-18.7% (inactive)	0.09% (inactive)	99.7% (inactive)	100% (inactive)	2.33% (inactive)	1.92% (inactive)
COc1ccc(C)cc1NC(=O)C1CCN(S(=O)(=O)c2cccc3cccnc23)CC1	80.5	94.5% (inactive)	80.5% (inactive)	102% (inactive)	90.9% (inactive)	4.79% (inactive)	86.1	90.9	-5.33% (inactive)	-1.48% (inactive)	-0.795% (inactive)	-2.36% (inactive)	-2.44% (inactive)	95.3% (inactive)	86% (inactive)	1.77% (inactive)	4.45% (inactive)
COc1ccc(N(CC(=O)O)S(=O)(=O)c2ccc(OC)c(OC)c2)cc1	112	102% (inactive)	112% (inactive)	108% (inactive)	90.3% (inactive)	-3.8% (inactive)	94.1	90.3	-3.38% (inactive)	1.31% (inactive)	-15.1% (inactive)	-11.2% (inactive)	-1.32% (inactive)	105% (inactive)	99.1% (inactive)	-0.04% (inactive)	0.87% (inactive)
COc1cccc(-c2nc(CS(=O)(=O)CC(=O)N3CCN(c4ccccn4)CC3)c(C)o2)c1	90	112% (inactive)	90% (inactive)	81% (inactive)	90.9% (inactive)	12.7% (inactive)	78.3	90.9	-4% (inactive)	3.61% (inactive)	0.71% (inactive)	-2.45% (inactive)	-0.47% (inactive)	73.3% (inactive)	71.6% (inactive)	0.835% (inactive)	5.35% (inactive)
C=CCOc1ccc(/C(CC)=N/O)c(OC)c1	93.5	104% (inactive)	93.5% (inactive)	70.4% (inactive)	101% (inactive)	10.5% (inactive)	90.9	101	-1.82% (inactive)	0.5% (inactive)	-19.1% (inactive)	-11.4% (inactive)	-0.09% (inactive)	96.7% (inactive)	105% (inactive)	0.56% (inactive)	-0.68% (inactive)
Cc1ccc(-c2noc(COc3ccccc3C)n2)cc1	72.5	92% (inactive)	72.5% (inactive)	102% (inactive)	96.9% (inactive)	10.6% (inactive)	86.3	96.9	-1.2% (inactive)	1.61% (inactive)	-13.7% (inactive)	-16.5% (inactive)	3.84% (inactive)	93% (inactive)	103% (inactive)	0.065% (inactive)	0% (inactive)
CCOC(=O)Cn1c(=O)c(-c2ccccc2N)nc2ccccc21	101	84.5% (inactive)	101% (inactive)	85.3% (inactive)	75.6% (inactive)	-6.16% (inactive)	81.7	75.6	-5.6% (inactive)	-2% (inactive)	2.3% (inactive)	0.83% (inactive)	-1.72% (inactive)	108% (inactive)	98.8% (inactive)	2.16% (inactive)	3.47% (inactive)
COc1cc2c(cc1OC)CN(C(=O)CSc1nnc3scc(-c4ccccc4)n13)CC2	96	97% (inactive)	96% (inactive)	86.7% (inactive)	85.3% (inactive)	8.16% (inactive)	77.2	85.3	-0.53% (inactive)	-3.77% (inactive)	16.4% (inactive)	69% (active)	-3.13% (inactive)	99.4% (inactive)	94.6% (inactive)	1.08% (inactive)	3.4% (inactive)
O=C(c1ccc(CSCc2ccccc2F)o1)N1CCN(c2ccc(N3CCOCC3)nn2)CC1	84.5	76% (inactive)	84.5% (inactive)	54.7% (inactive)	79.7% (inactive)	-5.4% (inactive)	85	79.7	0.9% (inactive)	-0.17% (inactive)	1.75% (inactive)	17.4% (inactive)	-4.06% (inactive)	83.6% (inactive)	89.7% (inactive)	1.54% (inactive)	2.93% (inactive)
CCOCC(=O)Nc1nc2c(s1)C(=O)CC(C)(C)C2	80.5	108% (inactive)	80.5% (inactive)	97% (inactive)	83.7% (inactive)	-6.59% (inactive)	90.3	83.7	-7.73% (inactive)	1.5% (inactive)	-16.7% (inactive)	-21% (inactive)	-2.68% (inactive)	97.3% (inactive)	93% (inactive)	2.79% (inactive)	0.05% (inactive)
COc1cc(C(=O)N2c3ccccc3CC2C)cc(OC)c1OC (stereo not drawn)	102	81.5% (inactive)	102% (inactive)	88.8% (inactive)	81.8% (inactive)	-9.55% (inactive)	91.3	81.8	-4.59% (inactive)	-3.33% (inactive)	-3.11% (inactive)	-16.6% (inactive)	-4.64% (inactive)	87.4% (inactive)	83.8% (inactive)	0.67% (inactive)	6.34% (inactive)
O=C(Nc1ccccc1)C1=C(O)CC(c2ccoc2)CC1=Nc1ccccc1 (stereo not drawn)	93	91% (inactive)	93% (inactive)	96.8% (inactive)	73% (inactive)	-6.7% (inactive)	79.7	73	71.4% (active)	4.59% (inactive)	-11.2% (inactive)	-4.9% (inactive)	-4.69% (inactive)	69.6% (inactive)	70.3% (inactive)	1.05% (inactive)	2.05% (inactive)
CCOc1ccc2nc(N3CCC(C(=O)N4CCN(C5CCCCC5)CC4)CC3)sc2c1	83	83.5% (inactive)	83% (inactive)	98.6% (inactive)	95.7% (inactive)	8.46% (inactive)	87.2	95.7	-1.33% (inactive)	-4.1% (inactive)	-0.545% (inactive)	8.85% (inactive)	-3.43% (inactive)	55.6% (inactive)	70.3% (inactive)	1.22% (inactive)	0.6% (inactive)
COc1cccc(C2=NOC(C(=O)N3CCc4ccccc4C3)C2)c1 (stereo not drawn)	87	92.5% (inactive)	87% (inactive)	92.2% (inactive)	92% (inactive)	14.1% (inactive)	77.9	92	-1.41% (inactive)	-1.83% (inactive)	-9.41% (inactive)	4.4% (inactive)	-2.18% (inactive)	104% (inactive)	95.5% (inactive)	-0.045% (inactive)	-2.13% (inactive)
